Data reported in PubChem BioAssay (NCI).
This is part of a sample that, as a whole, favours compounds with a hit. Of some 79,000 tested, about 15% had one in any assay. Calls of active or inactive are those of the source. Cut-off read from the data, not from the text of the source: active = growth inhibition above about 70%; inactive = the rest.

What was measured:
[1] = NCI Yeast Anticancer Drug Screen. Data for the mec2-1 strain (AID 157); conditions: S. cerevisiae mec2-1 strain, at 50.0 µM, active compounds read high
Outline: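 mec2-1 yeast strain, carrying an alteration in DNA damage repair or cell cycle control, was exposed to compounds; growth inhibition was measured relative to vehicle-treated controls.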

[2] = NCI Yeast Anticancer Drug Screen. Data for the sgs1 mgt1 strain (AID 161);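 note: 0% = growth of cultures given vehicle only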; conditions: S. cerevisiae sgs1 mgt1 strain, at 50.0 µM, active compounds read high
Outline: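 This yeast growth screen uses a strain with defined DNA-repair lesions; compound-treated growth is compared with vehicle-treated growth.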

[3] = NCI Yeast Anticancer Drug Screen. Data for the cln2 rad14 strain (AID 165);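 note: 0% = growth equal to vehicle treated cultures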; conditions: S. cerevisiae cln2 rad14 strain, at 50.0 µM, active compounds read high
Outline: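 Yeast carrying cln2 and rad14 alterations (cell cycle control and DNA damage repair) were exposed to compounds. Growth inhibition was measured against vehicle-treated controls.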

[4] = NCI Yeast Anticancer Drug Screen. Data for the bub3 strain (AID 167); conditions: S. cerevisiae bub3 mutant strain, at 50.0 µM, active compounds read high
Outline: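 Whole-cell yeast assay. The mutant strain was incubated with compounds, and growth inhibition was determined by comparison with vehicle-treated cells.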

[5] = NCI Yeast Anticancer Drug Screen. Data for the mlh1 rad18 strain (AID 175); conditions: S. cerevisiae mlh1 rad18 strain growth inhibition; at 50.0 µM; active compounds read high
Outline: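 Growth inhibition of the yeast strain was measured after compound exposure and expressed relative to vehicle-treated controls. The strain carries defined defects in DNA damage repair.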

Measured: growth inhibition

O=S(=O)([O-])[O-].O=c1[nH]cnc2nc[n-]c12.[OH3+].[OH3+].[Zn+2]
inactive: [1] -29.2% | [2] -20.6% | [3] -7.9% | [4] -30.9% | [5] -36.2%

CCOC(=O)c1cn(CC)c2c(ccc3cnccc32)c1=O
inactive: [1] -18.4% | [2] -18.4% | [3] 29.6% | [4] -11% | [5] 10.2%

COC(=O)C(CC(=O)[C@H]1CC[C@H]2[C@@H]3CC=C4C[C@@H](OC(C)=O)CC[C@]4(C)[C@H]3CC[C@]12C)OC(C)=O (stereo not given in full)
inactive: [1] -6.2% | [2] 26.7% | [3] 28.9% | [4] -1.75% | [5] 8.7%

COc1cc(OC)c(N=Nc2c(N)nc(N)[nH]c2=O)cc1Cl
inactive: [1] 14.6% | [2] 7.5% | [3] -12.1% | [4] 8.3% | [5] -1.4%

CCOC1(OCC)CS(=O)(=O)C1c1ccccc1 (stereo not given)
inactive: [1] -10.2% | [2] 1.95% | [3] -26.2% | [4] 12.6% | [5] -18.6%

Nc1ncnc(N2CCOCC2)n1
inactive: [1] -41.3% | [2] -8.15% | [3] 0.95% | [4] -14.9% | [5] -8.3%

CCCN(N)CCC
inactive: [1] -16.6% | [2] -7.8% | [3] -45.2% | [4] 0.25% | [5] -1.6%

C/C(=C/c1ccccc1)C(F)F
inactive: [1] -5.7% | [2] -13% | [3] -7.45% | [4] -11.6% | [5] 8.75%

CCN(CC)CC1CCCCN1CC(=O)N1c2ccccc2NC(=O)c2ccccc21 (stereo not given)
inactive: [1] -3.25% | [2] 5.25% | [3] -6.1% | [4] -1.9% | [5] 5.95%

NC1=NN(c2ccccc2)C(=O)C1/C(=N\NC(=O)c1cc2ccccc2cc1O)C(=O)Nc1ccc(Cl)cc1 (stereo not given)
inactive: [1] 21.9% | [2] -7.4% | [3] 24.8% | [4] 22.8% | [5] 49.5%

Clc1cccc(CC(Br)Br)c1
inactive: [1] 4.45% | [2] 6.75% | [3] 23% | [4] -4.65% | [5] 14.5%

COc1ccc(C=Nc2ccc([N+](=O)[O-])cc2O)cc1
inactive: [1] 2.7% | [2] 12.1% | [3] -10.9% | [4] 19.6% | [5] 1.6%

O=[N+]([O-])c1ccc2c(c1)C(=Nc1ccccc1)c1cc([N+](=O)[O-])cc([N+](=O)[O-])c1-2
inactive: [1] 5.65% | [2] 19.1% | [3] 21.1% | [4] 3.5% | [5] 13.4%

CCCOC1CC(C)C(O)C(C)C1 (stereo not given)
inactive: [1] -4.15% | [2] 3.35% | [3] -10.8% | [4] -1.35% | [5] 15.5%

CCOC(=S)Sc1ccc2c(c1)-c1ccc(F)cc1C2=O
inactive: [1] 6.3% | [2] 2.1% | [3] 10.2% | [4] -3.85% | [5] -1.65%

N#CCCn1ncc(C#N)c1N
inactive: [1] -7.95% | [2] -1.5% | [3] -38.5% | [4] -2.5% | [5] 8.5%

O=C(NCc1ccco1)Nc1ccccc1Cl
inactive: [1] -0.2% | [2] -6.2% | [3] 45.8% | [4] 4.25% | [5] -11%

O=C(O)c1cc(=O)c2[nH]c3ccccc3c2s1
inactive: [1] -17.9% | [2] -19.5% | [3] 9.55% | [4] -22.6% | [5] 7.95%

O=C1OC(=O)C2(Cl)C3C=CC(C3)C12 (stereo not given)
inactive: [1] -8.15% | [2] -15.6% | [3] -72.6% | [4] -16.3% | [5] 4.8%

NCCCn1c2ccccc2c2cnccc21
inactive: [1] 4.15% | [2] 2.15% | [3] -6.65% | [4] 1.05% | [5] -20.2%

NC(=O)N/N=C(/c1nc2ccc([N+](=O)[O-])cc2[nH]c1=O)C(O)c1ccco1 (stereo not given)
inactive: [1] -9.65% | [2] -11.1% | [3] 19.8% | [4] -19% | [5] 3.5%

COc1ccc(CCNC(=O)c2cccc(Cl)c2)cc1OC
inactive: [1] -28.9% | [2] -23.1% | [3] -44.6% | [4] -22% | [5] -12.2%

CN(C)C(=O)C1C2CCC(C3CC32)C1C(=O)N(C)C (stereo not given)
inactive: [1] 11.8% | [2] 37.2% | [3] 24.4% | [4] 24.6% | [5] 23.4%

COc1ccc(C2C3=CONC3CC3CCCCC32)cc1 (stereo not given)
inactive: [1] -34.5% | [2] -0.4% | [3] 8.25% | [4] 6.25% | [5] 6.5%

c1ccc(CNn2nnc3ccccc32)cc1
inactive: [1] -14.4% | [2] 7.25% | [3] 3.15% | [4] -2.95% | [5] 21.9%

CCCCCCCCS(N)(=O)=O
inactive: [1] -15.2% | [2] -4.1% | [3] -11.4% | [4] -2.55% | [5] -8.95%

CC1=NN(C(=O)c2cccnc2)C(=O)C1N=Nc1ccc(S(=O)(=O)Nc2ccccn2)cc1 (stereo not given)
inactive: [1] -8.75% | [2] 4.75% | [3] 11.4% | [4] -1.6% | [5] 1.8%

O.O.O=c1[nH]cc(CO)c(=O)[nH]1.[NH2-].[NH2-].[Pt+2]
inactive: [1] -1.15% | [2] 14.5% | [3] 16.6% | [4] 0.45% | [5] 4.25%

C=CSC(=S)Sc1ccccc1
inactive: [1] 28.4% | [2] -1.15% | [3] 3.45% | [4] 19% | [5] 12.9%

COc1cccc(CC(=O)O)c1OC
inactive: [1] -4.75% | [2] -12% | [3] 1.8% | [4] -3.5% | [5] 12.6%

O=C(Cc1nccc2c1[nH]c1ccccc12)OC1C#CCSCC#C/C=C\1 (stereo not given)
inactive: [1] 17.8% | [2] 9.5% | [3] -14.7% | [4] 12.3% | [5] -1.15%

FC(F)(F)c1ccc(C2SCc3nc4ccccc4n32)cc1 (stereo not given)
inactive: [1] -5.4% | [2] -1.95% | [3] -0.5% | [4] -14.2% | [5] 11.3%

CC1(CCl)Nc2ccccc2C(=O)N1c1ccc(Cl)cc1 (stereo not given)
inactive: [1] -13.9% | [2] 8.95% | [3] -2.05% | [4] 20.9% | [5] -0.5%

CCOC(=O)c1ccc(NCc2ccc3nc(OC)c(OC)nc3c2)cc1
inactive: [1] -20.5% | [2] -13.7% | [3] 14.9% | [4] 6.85% | [5] -19.4%

COc1ccc2c(c1)C(C)(C(N)=O)CCC2 (stereo not given)
inactive: [1] 4.8% | [2] 3.7% | [3] 5.5% | [4] -12.2% | [5] -13.2%

Cc1ccc(S(=O)(=O)Nc2nnc(CC(C)C)s2)cc1
inactive: [1] -6.45% | [2] 35.2% | [3] 28.1% | [4] 40.9% | [5] 35.9%

CCOC(=O)C(SC(Cl)(S(=O)(=O)c1ccccc1)S(=O)(=O)c1ccccc1)C(=O)OCC
inactive: [1] 10.1% | [2] -4.75% | [3] -8.75% | [4] -13% | [5] -14.6%

CCCCCCCOC(C)=O
inactive: [1] -11.8% | [2] 11.3% | [3] -16.2% | [4] -3% | [5] 21.6%

Oc1c(N=Nc2ccccc2)c2ccccc2c2ccc3ccccc3c12
inactive: [1] -13.7% | [2] -7.6% | [3] -15.9% | [4] -8.2% | [5] 6.85%
